# Test results taken from PubChem BioAssay (NCATS).
# Unmarked numbers belong to inactive results. Results filed as inconclusive are left out. Some of the results follow. Activity calls are given as the source filed them. Unless noted, calls come from the whole dose curve; as a rule, active = well fitted curve in the direction sought with a large enough effect; inconclusive = small, poorly fitted or top-dose-only effect, or another doubt; inactive = no such curve, though single readings can be large; an effect the other way counts as inactive or inconclusive.
# How the values were obtained:
# [1] = target: Cytochrome P450 1A2 (Homo sapiens) (UniProt P05177); test: p450-cyp1a2 (AID 410; calls by dose curve; note: potency is the fitted concentration of half-maximal effect)
# In short: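 20nM CYP1A2, 100uM Luciferin-ME (=Km), 100mM KPO4; cpd 10 min RT; +NADPH regen, 60 min RT; stop/detect 20 min; luminescence. Normalized to furafylline 57 uM = full inhibition.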
# [2] = target: Glucocorticoid receptor (Homo sapiens) (UniProt P04150); test: GR-EFC Redistribution (AID 451; calls by dose curve; note: potency is the fitted concentration of half-maximal effect); conditions: CHO-K1 GR-EFC translocation, beta-gal luminescence, 2 h
# In short: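 CHO-K1 cells stably expressing nuclear-localized β-gal enzyme acceptor and GR fused C-terminally to the enzyme donor fragment; ligand-driven nuclear translocation restores β-gal by complementation. Compounds titrated up to 46 uM final, 2 h at 37 °C; luminescence read.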
# [3] = target: Cytochrome P450 3A4 (Homo sapiens) (UniProt P08684); test: qHTS Assay for Activators of Cytochrome P450 3A4 (AID 885); note: nearly all actives have a fitted effect of over 65% in size
# Chain of Cytochrome P450 3A4 (Homo sapiens) (P08684 whole entry, looked up): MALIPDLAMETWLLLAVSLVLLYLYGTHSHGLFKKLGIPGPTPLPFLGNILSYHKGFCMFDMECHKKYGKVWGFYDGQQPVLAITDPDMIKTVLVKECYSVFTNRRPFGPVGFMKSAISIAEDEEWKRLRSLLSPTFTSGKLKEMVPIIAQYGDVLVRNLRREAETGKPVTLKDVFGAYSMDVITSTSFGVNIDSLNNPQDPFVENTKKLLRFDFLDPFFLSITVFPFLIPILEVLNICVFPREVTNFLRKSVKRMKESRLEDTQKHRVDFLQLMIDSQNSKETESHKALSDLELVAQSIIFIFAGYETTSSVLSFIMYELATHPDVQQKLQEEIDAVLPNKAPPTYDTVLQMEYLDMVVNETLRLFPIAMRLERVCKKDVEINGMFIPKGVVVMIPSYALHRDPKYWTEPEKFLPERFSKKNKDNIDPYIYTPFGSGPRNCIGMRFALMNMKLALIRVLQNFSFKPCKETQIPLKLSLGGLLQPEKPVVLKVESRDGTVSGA
# In short: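 Human CYP3A4 dealkylates Luciferin-PPXE to luciferin, which luciferase detection converts to light. Substrate was at its KM (25uM), buffer 200mM KPO4, reaction 60 min at RT.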
# [4] = Confirmation and Secondary Assay for Modulators of Hemoglobin Beta Chain Splicing at IVS2 654 locus (AID 910);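 note: per-well total GFP intensity by laser scanning cytometry after 2-day treatment; % of control where 0% means no effect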
# In short: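 HeLa cells stably carrying EGFP interrupted by mutant beta-globin IVS2-654 intron (CMV-driven) were treated with compound for 2 days at 37C; corrected splicing was scored as total peak GFP intensity per well (488 nm excitation, 500-520 nm emission).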
# [5] = Confirmation and Secondary Assay for Modulators of Hemoglobin Beta Chain Splicing at IVS2 705 locus (AID 930);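 note: HeLa cells stably expressing the EGFP-705 splicing reporter; GFP fluorescence per well restored by corrected splicing of the IVS2-705 intron in EGFP; % of control where 0% means no effect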
# In short: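 Fluorescence gain (488 nm laser, 500-520 nm PMT) reflects restored correct splicing of a mutant IVS2-705 intron inside EGFP in stably transfected HeLa cells after 2-day compound treatment.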
# [6] = target: Ubiquitin carboxyl-terminal hydrolase 1 (Homo sapiens) (UniProt O94782); test: Inhibitors of USP1/UAF1: Pilot qHTS (AID 504865);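 note: rhodamine fluorescence freed from ubiquitin-rhodamine substrate followed over time; top concentration of the series differs between compounds; % is set by controls: 0 for no effect and ±100 for the full control effect; nearly all actives have a fitted effect of over 35% in size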
# Chain of Ubiquitin carboxyl-terminal hydrolase 1 (Homo sapiens) (O94782 whole entry, looked up): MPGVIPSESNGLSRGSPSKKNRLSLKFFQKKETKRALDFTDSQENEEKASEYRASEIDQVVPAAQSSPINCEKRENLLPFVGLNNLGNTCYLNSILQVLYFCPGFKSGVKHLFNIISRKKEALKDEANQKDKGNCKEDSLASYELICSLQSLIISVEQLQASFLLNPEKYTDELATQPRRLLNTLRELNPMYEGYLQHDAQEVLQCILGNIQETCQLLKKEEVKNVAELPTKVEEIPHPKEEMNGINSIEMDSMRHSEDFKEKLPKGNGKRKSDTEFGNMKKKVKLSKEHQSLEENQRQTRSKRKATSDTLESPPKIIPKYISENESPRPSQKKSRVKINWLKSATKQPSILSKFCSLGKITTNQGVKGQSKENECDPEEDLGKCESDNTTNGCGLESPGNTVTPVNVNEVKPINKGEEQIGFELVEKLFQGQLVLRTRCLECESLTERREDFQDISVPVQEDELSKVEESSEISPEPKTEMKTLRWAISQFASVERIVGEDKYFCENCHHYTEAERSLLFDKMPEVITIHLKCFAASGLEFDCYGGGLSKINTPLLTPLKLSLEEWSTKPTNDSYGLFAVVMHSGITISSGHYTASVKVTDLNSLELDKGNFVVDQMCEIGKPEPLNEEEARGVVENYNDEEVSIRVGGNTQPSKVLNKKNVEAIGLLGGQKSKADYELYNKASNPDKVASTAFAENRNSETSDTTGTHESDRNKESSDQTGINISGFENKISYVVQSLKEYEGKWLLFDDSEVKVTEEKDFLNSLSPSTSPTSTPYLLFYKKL
# In short: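 Enzyme-free wells gave the negative control, while test wells held 1nM USP1/UAF1 preincubated with compound for 15 min at room temperature. Ub-Rho at 150nM final started the reaction, and fluorescence at 480/540 nm was recorded kinetically.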
# [7] = Stat Signaling Pathway (AID 446; active = well fitted curve in either direction with a large enough effect, not every such curve was filed as active;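 note: ME-180 cervical cancer cells given 40 pM IL-6 alongside compound; SIE-controlled beta-lactamase reporter measured as 460/530 nm FRET emission ratio; % is set by controls: 0 for no effect and ±100 for the full control effect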); conditions: ME-180 (cervical carcinoma) SIE beta-lactamase reporter, IL-6 stimulated, 5 h; at 7.69 µM (top of the series) unless noted
# In short: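 Normalization used AC90 stimulation (300 pM IL-6) and AC90 inhibition (125 nM pan-JAK inhibitor at 40 pM IL-6). The underlying signal is SIE-driven beta-lactamase in ME-180 cells after 5 h IL-6 exposure with compound.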
# [8] = target: DNA repair nuclease/redox regulator APEX1 (Homo sapiens) (UniProt P27695); test: Confirmation qHTS Assay for Inhibitors of the Human Apurinic/apyrimidinic Endonuclease 1 (APE1) (AID 2572); conditions: purified APE1, fluorogenic abasic-site DNA cleavage; note: potency is the fitted concentration of half-maximal effect; nearly all actives have a fitted effect of over 30% in size
# Chain of DNA repair nuclease/redox regulator APEX1 (Homo sapiens) (P27695 whole entry, looked up): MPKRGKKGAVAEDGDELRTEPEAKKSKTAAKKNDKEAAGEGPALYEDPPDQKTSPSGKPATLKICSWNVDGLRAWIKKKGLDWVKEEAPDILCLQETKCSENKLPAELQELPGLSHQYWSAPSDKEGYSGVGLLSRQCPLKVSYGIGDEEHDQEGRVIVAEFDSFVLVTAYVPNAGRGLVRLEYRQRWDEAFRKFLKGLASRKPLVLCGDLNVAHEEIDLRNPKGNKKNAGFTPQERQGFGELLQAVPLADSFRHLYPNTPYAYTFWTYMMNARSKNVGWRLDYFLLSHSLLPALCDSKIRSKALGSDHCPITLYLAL
# In short: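 APE1 endonuclease activity was assessed as fluorescence released when the enzyme nicked a quenched abasic-site duplex (50 nM final). Compounds were preincubated with enzyme 15 min at room temperature before substrate addition.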
# [9] = target: Lethal(3)malignant brain tumor-like protein 1 (Homo sapiens) (UniProt Q9Y468); test: qHTS Assay for the Inhibitors of L3MBTL1: Hit Validation (AID 540279); conditions: L3MBTL1 methyl-lysine binding inhibition, biochemical qHTS; note: potency is the fitted concentration of half-maximal effect; nearly all actives have a fitted effect of over 70% in size
# In short: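 AlphaScreen competition format: 50 nM L3MBTL1 preincubated 30 min at room temperature with 75 nM biotinylated H3(1-15)K9me1 peptide, then compounds added for 30 min, then streptavidin donor and nickel chelate acceptor beads (10 ug/mL final) for 30 min dark.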
# [10] = qHTS Assay for the Inhibitors of L3MBTL1: Hit Validationin AlphaScreen Counterscreen (AID 602224); note: 0% is about no effect
# In short: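 Room-temperature AlphaScreen artifact check: compound with b-His6 15 min, then streptavidin donor and nickel acceptor beads (10 ug/mL each; b-His6 1 nM final) for 30 min in the dark before reading.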
# [11] = target: Phosphoglycerate kinase, glycosomal (Trypanosoma brucei brucei) (UniProt P07378); test: qHTS for inhibitors of Phosphogylcerate Kinase: Hit Validation Screen (AID 686980); conditions: TbPGK coupled GAPDH assay, Kinase-Glo luminescence; note: potency is the fitted concentration of half-maximal effect; nearly all actives have a fitted effect of over 65% in size
# Chain of Phosphoglycerate kinase, glycosomal (Trypanosoma brucei brucei) (P07378 whole entry, looked up): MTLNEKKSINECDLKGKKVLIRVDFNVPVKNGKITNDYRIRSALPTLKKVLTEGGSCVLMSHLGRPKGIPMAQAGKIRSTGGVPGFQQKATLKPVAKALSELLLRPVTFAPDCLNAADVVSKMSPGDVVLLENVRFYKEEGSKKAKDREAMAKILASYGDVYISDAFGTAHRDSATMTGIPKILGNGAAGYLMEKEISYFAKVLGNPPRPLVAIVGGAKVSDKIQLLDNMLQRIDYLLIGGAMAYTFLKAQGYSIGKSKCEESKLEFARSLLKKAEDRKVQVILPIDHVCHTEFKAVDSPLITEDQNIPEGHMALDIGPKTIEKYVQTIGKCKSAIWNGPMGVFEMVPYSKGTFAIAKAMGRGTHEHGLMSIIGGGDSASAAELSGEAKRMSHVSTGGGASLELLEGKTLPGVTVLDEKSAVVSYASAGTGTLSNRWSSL
# In short: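 Recombinant glycosomal PGK reaction used 1,3-bisphosphoglycerate generated in-well by GAPDH (100nM final) in 100mM TEA pH 7.6, 5mM MgCl2, 0.01% Tween-20. After 60 minutes at room temperature, ATP was read by Kinase-Glo Plus luminescence end-point.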
# [12] = target: DNA polymerase iota (Homo sapiens) (UniProt Q9UNA4); test: qHTS for Inhibitors of Polymerase Iota: Confirmatory Assay for Cherry-picked Compounds (AID 720496); conditions: Pol iota primer extension, TAMRA/BHQ fluorescence; note: potency is the fitted concentration of half-maximal effect
# In short: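 Enzyme (10 nM Pol iota) and compound sit together for 15 min at room temperature. Adding annealed primer/TAMRA-reporter/BHQ-2-template substrate, 50 nM final, starts the reaction, which is followed by fluorescence over 10 min.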
# [13] = target: Bifunctional 3'-5' exonuclease/ATP-dependent helicase WRN (Homo sapiens) (UniProt Q14191); test: qHTS for Inhibitors of WRN Helicase: Confirmatory Assay for Cherry-picked Compounds. (AID 720497); conditions: WRN helicase DNA unwinding, fluorescence kinetic; note: potency is the fitted concentration of half-maximal effect; nearly all actives have a fitted effect of over 65% in size
# In short: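 Compound and 20 nM WRN incubated 15 min, RT. Forked duplex (100 nM) plus ATP (2 mM) added. Fluorescence monitored kinetically and normalized to controls.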
# [14] = qHTS for Inhibitors of WRN Helicase: Thiazole Orange DNA Binding Counterscreen (AID 720499);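 note: drop in dye fluorescence marks compound binding to DNA; % is set by controls: 0 for no effect and ±100 for the full control effect; nearly all actives have a fitted effect of over 60% in size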
# In short: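 To exclude WRN hits acting through DNA binding, fluorescence of 100 nM thiazole orange bound to 50 nM unlabeled DNA is read (ex 480, em 530 nm) 15 min after compound addition at room temperature.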
# [15] = target: DNA polymerase kappa (Homo sapiens) (UniProt Q9UBT6); test: qHTS for Inhibitors of Polymerase Kappa: Confirmatory Assay for Cherry-picked Compounds (AID 720501); conditions: purified Pol-kappa, fluorescent strand-displacement substrate; note: potency is the fitted concentration of half-maximal effect
# In short: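 Human Pol-kappa, dispensed at 10 nM, was preincubated with compounds for 15 min at room temperature. Reactions were started with primer/template substrate (50 nM final) carrying a TAMRA reporter strand and BHQ-2-quenched template, and fluorescence (ex 525/em 598 nm) was read at 0 and 10 min.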
# [16] = target: DNA polymerase eta (Homo sapiens) (UniProt Q9Y253); test: qHTS for Inhibitors of Polymerase Eta: Confirmatory Assay for Cherry-picked Compounds (AID 720502); conditions: Pol eta primer extension, TAMRA/BHQ fluorescence, 10 min; note: potency is the fitted concentration of half-maximal effect
# Chain of DNA polymerase eta (Homo sapiens) (Q9Y253 whole entry, looked up): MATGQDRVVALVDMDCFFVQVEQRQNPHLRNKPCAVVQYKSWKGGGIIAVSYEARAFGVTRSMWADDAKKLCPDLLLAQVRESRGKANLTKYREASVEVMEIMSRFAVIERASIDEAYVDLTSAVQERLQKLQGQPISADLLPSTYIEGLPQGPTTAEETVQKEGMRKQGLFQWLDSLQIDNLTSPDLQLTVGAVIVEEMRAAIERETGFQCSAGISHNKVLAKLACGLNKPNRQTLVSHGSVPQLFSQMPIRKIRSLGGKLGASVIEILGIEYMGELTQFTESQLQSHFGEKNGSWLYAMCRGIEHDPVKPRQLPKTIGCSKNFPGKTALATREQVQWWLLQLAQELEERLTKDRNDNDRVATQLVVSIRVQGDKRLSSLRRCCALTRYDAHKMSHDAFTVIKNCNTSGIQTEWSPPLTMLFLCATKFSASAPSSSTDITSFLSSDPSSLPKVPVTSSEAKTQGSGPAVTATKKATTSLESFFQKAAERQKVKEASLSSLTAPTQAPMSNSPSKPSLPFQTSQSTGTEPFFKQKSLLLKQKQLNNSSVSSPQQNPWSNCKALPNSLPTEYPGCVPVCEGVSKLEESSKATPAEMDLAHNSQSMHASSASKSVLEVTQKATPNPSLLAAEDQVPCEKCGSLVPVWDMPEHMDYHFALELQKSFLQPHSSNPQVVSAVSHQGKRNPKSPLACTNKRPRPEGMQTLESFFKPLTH
# In short: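 Strand-displacement fluorescence (525 nm excitation, 598 nm emission) was read kinetically at 0 and 10 min after adding 50 nM final TAMRA-reporter/BHQ-2-template substrate. Beforehand, 10 nM Pol eta had been exposed to compound for 15 min at room temperature.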
# [17] = target: RecQ-like DNA helicase BLM (Homo sapiens) (UniProt P54132); test: qHTS for Inhibitors of WRN Helicase: BLM Helicase Counterscreen for WRN Inhibitors (AID 720503); conditions: Recombinant BLM helicase DNA unwinding, red fluorescence; note: potency is the fitted concentration of half-maximal effect; nearly all actives have a fitted effect of over 60% in size
# Chain of RecQ-like DNA helicase BLM (Homo sapiens) (P54132 whole entry, looked up): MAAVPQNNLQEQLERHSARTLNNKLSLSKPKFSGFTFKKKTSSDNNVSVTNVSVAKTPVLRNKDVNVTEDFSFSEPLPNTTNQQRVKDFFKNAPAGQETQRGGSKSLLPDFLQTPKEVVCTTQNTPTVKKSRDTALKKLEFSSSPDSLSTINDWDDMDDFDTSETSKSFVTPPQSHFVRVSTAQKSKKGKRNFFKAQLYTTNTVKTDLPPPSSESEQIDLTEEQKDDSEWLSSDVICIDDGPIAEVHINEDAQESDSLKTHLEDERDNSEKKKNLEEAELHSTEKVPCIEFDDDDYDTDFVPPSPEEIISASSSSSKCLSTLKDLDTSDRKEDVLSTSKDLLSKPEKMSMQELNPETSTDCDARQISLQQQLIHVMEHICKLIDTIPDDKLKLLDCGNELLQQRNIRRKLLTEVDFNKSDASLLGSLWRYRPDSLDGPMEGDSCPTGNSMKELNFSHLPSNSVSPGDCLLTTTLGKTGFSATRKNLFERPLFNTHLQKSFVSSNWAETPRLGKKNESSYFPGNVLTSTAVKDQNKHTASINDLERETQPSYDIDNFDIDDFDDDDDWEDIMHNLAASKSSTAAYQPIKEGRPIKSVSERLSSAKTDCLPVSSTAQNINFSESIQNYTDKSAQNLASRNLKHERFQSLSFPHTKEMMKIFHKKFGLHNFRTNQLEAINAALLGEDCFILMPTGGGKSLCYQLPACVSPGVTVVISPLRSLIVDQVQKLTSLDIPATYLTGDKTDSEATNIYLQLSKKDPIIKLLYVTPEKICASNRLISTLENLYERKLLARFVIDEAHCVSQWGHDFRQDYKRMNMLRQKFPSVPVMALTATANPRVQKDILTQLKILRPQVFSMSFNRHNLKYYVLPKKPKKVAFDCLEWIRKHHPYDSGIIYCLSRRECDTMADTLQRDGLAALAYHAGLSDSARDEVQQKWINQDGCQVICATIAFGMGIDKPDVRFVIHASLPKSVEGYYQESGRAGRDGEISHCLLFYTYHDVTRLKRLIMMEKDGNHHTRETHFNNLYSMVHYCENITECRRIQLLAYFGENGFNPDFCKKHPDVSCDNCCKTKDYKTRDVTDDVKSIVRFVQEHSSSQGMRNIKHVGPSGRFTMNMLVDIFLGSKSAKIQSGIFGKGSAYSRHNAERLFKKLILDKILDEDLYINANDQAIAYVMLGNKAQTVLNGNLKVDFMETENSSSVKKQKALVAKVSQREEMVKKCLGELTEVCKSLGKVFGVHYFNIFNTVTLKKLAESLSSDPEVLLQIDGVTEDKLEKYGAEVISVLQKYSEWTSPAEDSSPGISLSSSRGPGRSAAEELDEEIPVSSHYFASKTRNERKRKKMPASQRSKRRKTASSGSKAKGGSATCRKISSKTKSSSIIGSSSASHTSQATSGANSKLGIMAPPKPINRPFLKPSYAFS
# In short: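 BLM at 1 nM was preincubated with compound for 15 min at room temperature in 25 mM Tris-HCl pH 8.0, 50 mM NaCl, 2 mM MgCl2, 1 mM DTT and 0.01% Tween-20. Unwinding was started with 100 nM DNA and 2 mM ATP (final). Fluorescence (ex 525/em 598 nm) was read twice, 15 min apart, and normalized to enzyme-free and DMSO controls.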
# [18] = qHTS for Inhibitors of Ubiquitin-specific Protease USP2a Using CHOP2 as the Reporter: K633 Counterscreen (AID 652168); note: % of control where 0% means no effect
# In short: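 Detection-system control: fluorescence of K48-linked DiUb-4IQF substrate (100 nM as added) tracked over time, Ex 525/Em 598, with pinned compounds and no enzyme, in pH 8 Tris buffer containing beta-mercaptoethanol and 0.05% Chaps.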
# [19] = qHTS for Inhibitors of Ubiquitin-specific Protease USP2a Using CHOP2 as the Reporter: Cytotox Assay (AID 652170);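 note: HCT116 human colon cancer cells at 600 per well; plate controls were DMSO-treated cells for no effect and wells without cells for full effect; nearly all actives have a fitted effect of over 70% in size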
# In short: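 Cytotoxicity read as ATP luminescence (CellTiter-Glo) after 72 hr compound treatment at 37 deg C. Cells: HCT116, 600/well in DMEM plus 10% FBS. Normalization between DMSO-treated cells and cell-free wells.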
# [20] = target: Ubiquitin carboxyl-terminal hydrolase 2 (Homo sapiens) (UniProt O75604); test: qHTS for Inhibitors of Ubiquitin-specific Protease USP2a Using CHOP2 as the Reporter: K484 Substrate (AID 652173);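 note: cleavage of internally quenched K48 di-ubiquitin substrate measured as rising fluorescence over time; nearly all actives have a fitted effect of over 70% in size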; note: potency is the fitted concentration of half-maximal effect
# Chain of Ubiquitin carboxyl-terminal hydrolase 2 (Homo sapiens) (O75604 whole entry, looked up): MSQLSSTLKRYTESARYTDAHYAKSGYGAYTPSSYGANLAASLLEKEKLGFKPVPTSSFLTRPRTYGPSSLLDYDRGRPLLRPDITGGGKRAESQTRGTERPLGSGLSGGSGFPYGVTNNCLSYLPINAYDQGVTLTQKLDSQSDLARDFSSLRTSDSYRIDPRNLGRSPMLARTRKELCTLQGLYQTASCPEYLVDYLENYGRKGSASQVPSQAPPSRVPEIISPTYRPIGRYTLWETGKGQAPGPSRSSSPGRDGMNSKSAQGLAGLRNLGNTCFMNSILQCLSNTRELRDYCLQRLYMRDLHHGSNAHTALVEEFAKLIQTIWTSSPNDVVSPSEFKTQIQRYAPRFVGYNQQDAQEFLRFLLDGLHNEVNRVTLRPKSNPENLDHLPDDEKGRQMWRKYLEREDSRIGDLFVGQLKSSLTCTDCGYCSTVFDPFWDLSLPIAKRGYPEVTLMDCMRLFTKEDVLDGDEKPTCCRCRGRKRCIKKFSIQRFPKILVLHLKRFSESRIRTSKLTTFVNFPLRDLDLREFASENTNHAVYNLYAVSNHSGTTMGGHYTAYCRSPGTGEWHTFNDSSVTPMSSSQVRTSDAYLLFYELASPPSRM
# In short: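 Kinetic fluorescence (Ex 525/Em 598) tracked cleavage of an internally quenched K48 di-ubiquitin substrate, added as a 100 nM solution. The enzyme was added as a 5 nM USP2 solution before compound pinning, with no-enzyme controls. Buffer: Tris pH 8, beta-mercaptoethanol, CHAPS.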
smiles,measurement,setting,value
Cc1cccc(CNc2ncnc3ccc(-c4cccnc4)cc23)c1,Potency,[1],0.316 µM (active)
same,Potency,[2],> 46 µM
same,Potency,[3],inactive
same,outcome,[4],inactive
same,outcome,[5],inactive
same,Potency,[6],inactive
CNc1oc(-c2cccs2)nc1C#N,"activity, negative = inhibition",[7],-2.1% [at 17.2 µM]
Cc1ccccc1NC(=O)CN1C(=O)N/C(=C\c2cccn2-c2cccc(C(=O)O)c2)C1=O,Potency,[8],28.2 µM (active)
same,Potency,[9],1.5 µM (active)
same,outcome,[10],inactive
same,Potency,[11],5.8 µM (active)
same,Potency,[12],16.8 µM (active)
same,Potency,[13],6.07 µM (active)
same,outcome,[14],inactive
same,Potency,[15],2.99 µM (active)
same,Potency,[16],16.9 µM (active)
same,Potency,[17],7.64 µM (active)
O=C(CCc1ccccc1)Nc1ccc(S(=O)(=O)Nc2nccs2)cc1,outcome,[18],inactive
same,Potency,[19],inactive
same,Potency,[20],inactive
CC(=O)NS(=O)(=O)c1ccc(NC(=O)c2cc(-c3ccc(C)c(C)c3)nc3ccccc23)cc1,Potency,[19],inactive
same,Potency,[20],12.2 µM (active)
